Records with an inconclusive call do not appear. Where a call stands in place of a potency, no number is given. Unmarked numbers belong to inactive results. Active and inactive are the calls of the source. Unless noted, calls come from the whole dose curve.
How the values were obtained:
[1] = qHTS for Inhibitors of the Functional Ribonucleoprotein Complex (vRNP) of Lassa (LASV) Arenavirus: LASV Primary Screen - GLuc reporter signal (AID 1347082; calls by dose curve; tested in HEK293 reporter line; note: nearly all actives have a fitted effect of over 60% in size; for activity change, negative = inhibition: series mostly up to about 57 µM)
[2] = qHTS for Inhibitors of the Functional Ribonucleoprotein Complex (vRNP) of Lassa (LASV) Arenavirus: Viability assay - alamar blue signal for LASV Primary Screen (AID 1347083; calls by dose curve; tested in HEK293 reporter line; note: nearly all actives have a fitted effect of over 80% in size; for activity change, negative = reduced viability: series mostly up to about 57 µM)
[3] = qHTS for Inhibitors of the Functional Ribonucleoprotein Complex (vRNP) of Lymphocytic Choriomeningitis Arenaviruses (LCMV): Viability assay - alamar blue signal for LCMV Primary Screen (AID 1347085; calls by dose curve; tested in HEK293 reporter line; note: nearly all actives have a fitted effect of over 80% in size; for activity change, negative = lower viability: series mostly up to about 57 µM)
[4] = target: Nucleoprotein (Lymphocytic choriomeningitis virus (strain Armstrong)) (UniProt P09992); experiment: qHTS for Inhibitors of the Functional Ribonucleoprotein Complex (vRNP) of Lymphocytic Choriomeningitis Arenaviruses (LCMV): LCMV Primary Screen - GLuc reporter signal (AID 1347086); note: nearly all actives have a fitted effect of over 70% in size; for activity change, negative = inhibition: series mostly up to about 57 µM
Nucleoprotein (Lymphocytic choriomeningitis virus (strain Armstrong)), sequence (P09992 whole entry, looked up): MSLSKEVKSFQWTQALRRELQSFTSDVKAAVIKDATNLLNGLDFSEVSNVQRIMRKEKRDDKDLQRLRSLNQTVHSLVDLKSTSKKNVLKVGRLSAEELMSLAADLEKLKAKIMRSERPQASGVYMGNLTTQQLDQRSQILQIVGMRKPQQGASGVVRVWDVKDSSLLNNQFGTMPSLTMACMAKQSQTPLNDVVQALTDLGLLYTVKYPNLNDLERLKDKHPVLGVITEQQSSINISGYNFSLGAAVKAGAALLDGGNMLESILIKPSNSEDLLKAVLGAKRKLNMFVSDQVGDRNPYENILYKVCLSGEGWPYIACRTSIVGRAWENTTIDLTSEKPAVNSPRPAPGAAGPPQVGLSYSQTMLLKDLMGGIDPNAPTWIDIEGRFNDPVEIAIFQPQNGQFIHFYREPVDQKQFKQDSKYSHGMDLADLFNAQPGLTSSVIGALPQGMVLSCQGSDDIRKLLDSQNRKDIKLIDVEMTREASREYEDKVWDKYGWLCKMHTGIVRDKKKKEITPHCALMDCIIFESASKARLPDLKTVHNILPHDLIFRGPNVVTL
Potency is the fitted concentration of half-maximal effect.

Row | SMILES | Potency [1] | Potency [2] | Potency [3] | Potency [4] | activity change, negative = inhibition [1] | activity change, negative = reduced viability [2] | activity change, negative = lower viability [3] | activity change, negative = inhibition [4]
1 | O=c1[nH]c(=O)n([C@H]2O[C@H](CO)[C@@H](O)[C@@H]2O)cc1/C=C\Br | inactive | inactive | inactive | inactive |  |  |  | 
2 | Nc1ncnc2c1ncn2[C@@H]1O[C@H](COP(=O)(O)O)[C@@H](O)[C@H]1O | inactive | inactive | inactive | inactive |  |  |  | 
3 | CCCc1c2oc(C(=O)O)cc(=O)c2cc2c(=O)cc(C(=O)O)n(CC)c12 | inactive | inactive | inactive | inactive |  |  |  | 
4 | O=C(O)c1cccnc1 | inactive | inactive | inactive | inactive |  |  |  | 
5 | CC(=O)Nc1ccc(/C=N/NC(N)=S)cc1 | inactive | inactive | inactive | inactive |  |  |  | 
6 | Cn1nnc2c(C(N)=O)ncn2c1=O | inactive | inactive | inactive | inactive |  |  |  | 
7 | Oc1ccccc1 | inactive | inactive | inactive | inactive |  |  |  | 
8 | CC(C)[C@H](N)C(=O)OCCOCn1cnc2c(=O)[nH]c(N)nc21 | inactive | inactive | inactive | inactive |  |  |  | 
9 | Cc1cc(O)cc2c1O[C@](C)(CCC[C@H](C)CCC[C@H](C)CCCC(C)C)CC2 | inactive | inactive | inactive | inactive |  |  |  | 
10 | NC(CO)(CO)CO | inactive | inactive | inactive | inactive |  |  |  | 
11 | Cc1cccc(C)c1NC(=O)CC12CCCN1CCC2 | inactive | inactive | inactive | inactive |  |  |  | 
12 | CO[C@@]1(NC(=O)CSCC#N)C(=O)N2C(C(=O)O)=C(CSc3nnnn3C)CS[C@@H]21 | inactive | inactive | inactive | inactive |  |  |  | 
13 | N#Cc1ccc(C(c2ccc(C#N)cc2)n2cncn2)cc1 | inactive | inactive | inactive | inactive |  |  |  | 
14 | NC(=O)c1ccc([N+](=O)[O-])cc1Cl | inactive | inactive | inactive | inactive |  |  |  | 
15 | CCOC(=O)c1ccc(OCCN2C[C@H](O)[C@@H](O)[C@H](O)[C@H]2CO)cc1 | inactive | inactive | inactive | inactive |  |  |  | 
16 | COCCCN1CCC(NC(=O)c2cc(Cl)c(N)c3c2OCC3)CC1 | inactive | inactive | inactive | inactive |  |  |  | 
17 | CN1[C@@H]2CC(OC(=O)[C@H](CO)c3ccccc3)C[C@H]1[C@@H]1O[C@@H]12 (stereo not given in full) | inactive | inactive | inactive | inactive |  |  |  | 
18 | C#CCC(Cc1cnc2nc(N)nc(N)c2n1)c1ccc(C(=O)N[C@@H](CCC(=O)O)C(=O)O)cc1 (stereo not given in full) | 544 nM (active) | 273 nM (active) | 217 nM (active) | 306 nM (active) |  |  |  | 
19 | Cc1cc(NS(=O)(=O)c2ccc(N)cc2)nc(C)n1 | inactive | inactive | inactive | inactive |  |  |  | 
20 | NC1CCN(c2cccc(Cl)n2)CC1 | inactive | inactive | inactive | inactive |  |  |  | 

Row | SMILES | Potency [1] | Potency [2] | Potency [3] | Potency [4] | activity change, negative = inhibition [1] | activity change, negative = reduced viability [2] | activity change, negative = lower viability [3] | activity change, negative = inhibition [4]
21 | OCCc1ccccc1 | inactive | inactive | inactive | inactive |  |  |  | 
22 | CCCCC(CC)CN1CN(CC(CC)CCCC)CC(C)(N)C1 (stereo not given) | inactive | inactive | inactive | inactive |  |  |  | 
23 | C[C@@H](O)[C@H]1C(=O)N2C(C(=O)O)=C(SCCN=CN)C[C@H]12 | inactive | inactive | inactive | inactive |  |  |  | 
24 | CO[C@@]1(NC(=O)CSC[C@@H](N)C(=O)O)C(=O)N2C(C(=O)O)=C(CSc3nnnn3C)CS[C@@H]21 | inactive | inactive | inactive | inactive |  |  |  | 
25 | C[C@@H](CN1CC(=O)NC(=O)C1)N1CC(=O)NC(=O)C1 | inactive | inactive | inactive | inactive |  |  |  | 
26 | CC[N+](C)(CC)CCOC(=O)C1c2ccccc2Oc2ccccc21 | inactive | inactive | inactive | inactive |  |  |  | 
27 | O=C(OCc1ccccc1)c1ccccc1 | inactive | inactive | inactive | inactive |  |  |  | 
28 | CC(=O)c1cc2ccccc2s1 | inactive | inactive | inactive | inactive |  |  |  | 
29 | O=C(O)Cn1cnnn1 | inactive | inactive | inactive | inactive |  |  |  | 
30 | CC(C)(C)NCC(O)COc1ccccc1OCC1CCCO1 (stereo not given) | inactive | inactive | inactive | inactive |  |  |  | 
31 | CC(C)OP(=O)(CP(=O)(OC(C)C)OC(C)C)OC(C)C | inactive | inactive | inactive | inactive |  |  |  | 
32 | O=C1CC(c2ccc(Cl)cc2)CC(=O)N1 | inactive | inactive | inactive | inactive |  |  |  | 
33 | Nc1ncnc(Nc2ccccc2)n1 | inactive | inactive | inactive | inactive |  |  |  | 
34 | CN/C(=C\[N+](=O)[O-])NCCSCc1csc(CN(C)C)n1 | inactive | inactive | inactive | inactive |  |  |  | 
35 | CCCCCC=CCC=CCCCCCCCC(=O)OCC | inactive | inactive | inactive | inactive |  |  |  | 
36 | NC(=O)c1ccccc1O | inactive | inactive | inactive | inactive |  |  |  | 
37 | CCCC(CCC)(C(=O)OCC)C(=O)OCC | inactive | inactive | inactive | inactive |  |  |  | 
38 | OCc1ccc(Cl)cc1Cl | inactive | inactive | inactive | inactive |  |  |  | 
39 | Nc1ccc(S(=O)(=O)Nc2ccnn2-c2ccccc2)cc1 | inactive | inactive | inactive | inactive |  |  |  | 
40 | NC[C@H]1O[C@H](O[C@H]2[C@H](O[C@@H]3O[C@H](CO)[C@@H](O)[C@H]3O)C(O)[C@H](N)C[C@@H]2N)[C@H](N)[C@@H](O)[C@@H]1O (stereo not given in full) |  |  |  |  | -1.42% [at 11.5 µM] | -0.396% [at 11.5 µM] | -0.301% [at 11.5 µM] | 40.8% [at 11.5 µM]

Row | SMILES | Potency [1] | Potency [2] | Potency [3] | Potency [4] | activity change, negative = inhibition [1] | activity change, negative = reduced viability [2] | activity change, negative = lower viability [3] | activity change, negative = inhibition [4]
41 | CCN(CC)CCNC(=O)c1ccc(N)cc1 | inactive | inactive | inactive | inactive |  |  |  | 
42 | CC(N=C(NC#N)Nc1ccncc1)C(C)(C)C (stereo not given) | inactive | inactive | inactive | inactive |  |  |  | 
43 | CCN1CCC[C@H]1CNC(=O)c1cc(S(N)(=O)=O)ccc1OC | inactive | inactive | inactive | inactive |  |  |  | 
44 | CCCCCC(C)N (stereo not given) | inactive | inactive | inactive | inactive |  |  |  | 
45 | CC(C)(C)NCC(O)c1cc(O)cc(O)c1 (stereo not given) | inactive | inactive | inactive | inactive |  |  |  | 
46 | Oc1ccc(OCc2ccccc2)cc1 | inactive | inactive | inactive | inactive |  |  |  | 
47 | COc1cc(OC)nc(O[C@H](C(=O)O)C(OC)(c2ccccc2)c2ccccc2)n1 | inactive | inactive | inactive | inactive |  |  |  | 
48 | CC(=O)Nc1ccccc1 | inactive | inactive | inactive | inactive |  |  |  | 
49 | c1ccc2sc(SSc3nc4ccccc4s3)nc2c1 | inactive | inactive | inactive | inactive |  |  |  | 
50 | CN(C)CCN(Cc1ccsc1)c1ccccn1 | inactive | inactive | inactive | inactive |  |  |  | 
51 | O=C1CC[C@@H](C(=O)O)N1 | inactive | inactive | inactive | inactive |  |  |  | 
52 | Cc1c(N(C)CS(=O)(=O)O)c(=O)n(-c2ccccc2)n1C | inactive | inactive | inactive | inactive |  |  |  | 
53 | OCCN1CCN(CC/C=C2/c3ccccc3Sc3ccc(C(F)(F)F)cc32)CC1 | inactive | inactive | inactive | inactive |  |  |  | 
54 | CC(NN)c1ccccc1 (stereo not given) | inactive | inactive | inactive | inactive |  |  |  | 
55 | CC(C)C[C@H](NC(=O)CNC(=O)[C@H](Cc1ccc(O)cc1)NC(=O)[C@H](CO)NC(=O)[C@H](Cc1c[nH]c2ccccc12)NC(=O)[C@H](Cc1cnc[nH]1)NC(=O)[C@@H]1CCC(=O)N1)C(=O)N[C@@H](CCCN=C(N)N)C(=O)N1CCC[C@H]1C(=O)NCC(N)=O (stereo in doubt) | inactive | inactive | inactive | inactive |  |  |  | 
56 | Cc1ncc(CO)c(CO)c1O | inactive | inactive | inactive | inactive |  |  |  | 
57 | Nc1ccn([C@@H]2CS[C@H](CO)O2)c(=O)n1 | inactive | inactive | inactive | inactive |  |  |  | 
58 | Cc1cnc(NC(=O)C2=C(O)c3ccccc3S(=O)(=O)N2C)s1 | inactive | inactive | inactive | inactive |  |  |  | 
59 | O=C(O)c1ccc[n+]([O-])c1 | inactive | inactive | inactive | inactive |  |  |  | 
60 | COc1cc(C=O)ccc1O | inactive | inactive | inactive | inactive |  |  |  | 
